TWEAK-Fn14 inh: inhibitors of TWEAK-Fn14 signaling, primary screen, luciferase reporter cells, uHTS; inhibition, % at 10 µM; TWEAK-stimulated Fn14 reporter cells, luciferase luminescence, 8 h; 360,000 tested, 2% active; in the data active = inhibition above about 50%
TROY NFkB inh: inhibitors of TROY-driven NF-kB signaling, primary screen, Q293 LMP1-TROYcd cells, NF-kB luciferase, uHTS; Q293 LMP1-TROYcd NF-kB luciferase reporter, 4 h; inhibition, % at 10 µM; 360,000 tested, 0.98% active;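 active = compounds whose plate-normalised and pattern-corrected inhibition of the luciferase reporter signal at the single screening dose is 50% or more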
EWS-Fli block: EWS/Fli-driven NR0B1 reporter inhibitors, primary screen, A673 cells, NR0B1 luciferase, luminescence, MLPCN library; AID 651661, 2012; 350,000 tested, 0.67% active; inhibition, % at 12.6 µM; viability-normalised;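 active = mean inhibition of at least 50% after viability correction, with every replicate also passing that limit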;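 also: firefly luciferase signal divided by Alamar Blue viability fluorescence both relative to DMSO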
LGR2 antag: inhibitors of bursicon-induced LGR2 CRE-luciferase signal, primary screen, cell-based, HEK293, CRE-luciferase reporter, bursicon stimulation. 380,000 tested, 0.35% active. bursicon-stimulated, 4 h. Drosophila bursicon receptor LGR2 (rickets). inhibition, % at 9.99 µM;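 active = drop in luminescence signal, shown as inhibition above about 50% in the replicate tests, limit read from the data, passing the limit was not always enough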;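 also: agonist challenge used bursicon conditioned medium at about half maximal strength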
PAX8 reporter: inhibitors of PAX8-driven TPO luciferase reporter, primary screen, RMG-I cells, single concentration; AID 652154, 2013; SteadyGlo, 24 h; inhibition, % at 12.6 µM; 360,000 tested, 1.2% active;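 active = mean replicate inhibition at least 60% with every replicate also reaching 60%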;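 also: luciferase light reporting Pax8 driven TPO promoter activity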
DNA binder FP: DNA binders by acridine orange displacement, dose response, counter-screen for EWS/Fli inhibitor project, biochemical, fluorescence polarization, cherry-pick; shares compounds with EWS-Fli block; AC35, µM (highest dose often 68 µM); salmon sperm DNA acridine orange fluorescence polarization; 640 tested, 2% active;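 active = fitted curve reaches a 35% signal fall AC35 below twice the sample's top valid tested dose, actives reach about 48 µM in these data; inactive = the rest, including activity in the rising direction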;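 also: lower polarization ratio signals compound binding to DNA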
Numbers stand for hits; - = inactive; . = not tested or not shown. Compounds with a hit are over-represented: about 2.8% of the library has one in this group of screens.

SMILES	TWEAK-Fn14 inh	TROY NFkB inh	EWS-Fli block	LGR2 antag	PAX8 reporter	DNA binder FP
C[C@@H]1CCCCO[C@@H](CN(C)Cc2ccc(Cl)c(Cl)c2)[C@@H](C)CN([C@@H](C)CO)C(=O)c2cc(NS(=O)(=O)c3cccs3)ccc2O1	.	.	-	-	-	.
O=c1c2ccccc2oc2ccc(C#CC3(O)CCCCC3)cc12	98	89	61	75	-	-
CO[C@@H]1CN(C)C(=O)c2cc(NC(C)=O)ccc2OC[C@H](C)N(Cc2ccncc2)C[C@@H]1C	.	.	-	-	.	.
COc1ccc(-c2csc(NC(=O)CSc3nc4ccccc4c(=O)[nH]3)n2)cc1	-	-	-	-	-	.
CCC1=Nc2cc(C(=O)NCC3CCCO3)ccc2Sc2ccc(Br)cc21 (stereo not given)	-	-	55	-	-	-
CCCCNC(=O)C(c1ccc(OCC(=O)OC)c(C(=O)OC)c1)N(CCOC)C(=O)CCCCCN1C(=O)NC(c2ccc(-c3ccccc3)cc2)C(C(=O)OCc2ccccc2)=C1C (stereo not given)	.	.	59	-	-	-
CCOc1ccc(NC(=O)C(=O)N/N=C\c2ccc(CNS(=O)(=O)c3ccccc3)o2)cc1	-	-	86	-	-	-
CC1CCN(CCn2c(=S)[nH]c3cc4c(cc3c2=O)OCO4)CC1	-	-	-	-	-	.
Cc1cc2sc3ccc(C#CC4(O)CCCCC4)cc3c(=O)c2cc1C	106	90	91	.	-	-
Cc1noc(C)c1S(=O)(=O)Nc1ccc2c(c1)CC(=O)N([C@H](C)CO)C[C@H](C)[C@@H](CN(C)CC1CCCCC1)O2	.	.	-	-	-	.
Cc1ccc(Cc2c(-c3ccco3)nc3c(C)cc(Br)cn23)cc1	-	-	54	-	-	-
Nc1ccc2c(c1)C(=O)c1ccccc1-2	-	-	-	-	-	.
O=C(Cc1nn[nH]n1)c1ccccc1O	-	-	68	-	-	-
C[C@@H]1CN([C@H](C)CO)C(=O)c2cc(C#Cc3ccccc3F)cnc2O[C@@H]1CN(C)S(C)(=O)=O	.	.	-	-	-	.
Cc1c(CCOC(=O)CC23CC4CC(CC(C)(C4)C2)C3)sc[n+]1CC(=O)c1ccccc1	-	-	76	-	-	-
CCc1ccc(S(=O)(=O)c2ccc(-n3nc(C)cc3N)cc2)cc1	-	-	53	-	-	-
COc1ccc(NC(=O)c2cc(C)nc3ccccc23)cc1S(=O)(=O)N1CCOCC1	-	-	-	-	-	.
C[C@H]1CN([C@@H](C)CO)C(=O)Cc2cc(NS(=O)(=O)c3cccs3)ccc2O[C@H]1CN(C)S(=O)(=O)c1ccc(Cl)cc1	.	.	-	-	.	.
OCC1OC(n2ccc3c2ncn2ncnc32)C(O)C1O (stereo not given)	-	-	71	-	72	-
Cc1ccc(S(=O)(=O)N(C)C[C@H]2OCCCC[C@@H](C)Oc3ccc(NS(=O)(=O)c4cn(C)cn4)cc3C(=O)N([C@H](C)CO)C[C@@H]2C)cc1	.	.	-	-	-	.
O=C(Sc1cccc2cccnc12)c1ccccc1Br	101	-	50	-	100	-
COc1ccc(C/C(N)=N/OC(C)=O)cc1OC	-	-	83	-	-	-
N=c1ccn2c(n1)O[C@H]1[C@H](O)[C@@H](CO)O[C@H]12	-	-	53	-	-	-
COc1ccc([Si](C)(C)[C@H]2[C@H](CCO)O[C@@]3(C(=O)N(c4ccccc4)c4ccccc43)[C@@H]2C)cc1	.	.	58	.	103	-
CNc1cc(-n2nc(C)cc2-c2ccccc2)ncn1	-	-	.	.	-	.
SMILES	TWEAK-Fn14 inh	TROY NFkB inh	EWS-Fli block	LGR2 antag	PAX8 reporter	DNA binder FP
O=c1[nH]c(=O)n([C@H]2C[C@H](O)[C@@H](CO)O2)cc1F	-	-	64	-	-	-
COc1cc(C(=O)N/N=C(\C)c2ccccn2)cc(OC)c1OC	-	-	.	-	-	.
CC(C)N(c1ccccc1)c1ccc(NC(=O)[C@@H]2O[C@H](CO)[C@H](O)[C@H](O)[C@H]2O)cc1	-	-	-	-	-	.
O=C1CN(Cc2ccc(F)cc2)C[C@H]2[C@H](c3ccc(Br)cc3)[C@H](CO)N12	.	.	-	-	-	.
COc1cc(/C=N/NC(=O)c2csc3c2CCCC3)cc(OC)c1O	-	-	85	-	-	-
COc1ccc(C(=O)NCCNc2nc3cc(C)cc(C)c3cc2C#N)c(OC)c1	.	.	67	-	-	-
Cc1ccc(NC(=O)CNc2cccc(S(=O)(=O)N3CCOCC3)c2)cc1F	-	-	-	-	-	.
O=C(NCc1ccccn1)c1ccc(CNS(=O)(=O)c2cccc(Cl)c2)cc1	-	-	58	-	-	-
Cc1cc(C)cc(OCC(=O)OCC(=O)Nc2cc(S(=O)(=O)N3CCOCC3)ccc2C)c1	-	-	66	-	-	-
CC(=NNc1ccc2ccccc2n1)c1ccccc1O	100	74	74	95	-	-
C[C@@H]1CN([C@H](C)CO)C(=O)Cc2cc(NC(=O)C3CCCCC3)ccc2O[C@H]1CN(C)C(=O)Nc1ccccc1	.	.	-	-	-	.
CCN(CC)C(=O)c1ccc(/C=C/c2c[nH]c3ccccc23)[n+](C)c1	-	-	.	-	-	.
Cc1cc[n+](CC[n+]2ccc(C)cc2)cc1	-	-	-	-	-	.
O=C(CNC(c1ccccc1)c1ccccc1)Nc1ccccc1-c1ccccc1	-	-	54	-	-	-
CCCN(C)C[C@H]1Oc2ncc(-c3ccccc3F)cc2C(=O)N([C@@H](C)CO)C[C@@H]1C	.	.	-	-	.	.
C/C=C/c1ccc2c(c1)O[C@H](CN(C)Cc1ccccn1)[C@H](C)CN([C@@H](C)CO)S2(=O)=O	.	.	-	-	-	.
CCCCc1c(Cc2ccccc2)ncn1CCc1ccccc1OC	-	-	55	-	62	-
CO[C@@H]1CN(C)C(=O)c2ccc(NC(=O)c3ccccn3)cc2OC[C@@H](C)N(C(=O)Nc2ccccc2Cl)C[C@H]1C	.	.	-	.	.	.
COc1ccc(C2c3cc4c(cc3OC(NNC(N)=O)C2C)OCO4)cc1 (stereo not given)	-	-	50	-	.	-
COc1ccc(NC(=O)N(C)C[C@H]2Oc3ccc(NS(C)(=O)=O)cc3CC(=O)N([C@H](C)CO)C[C@H]2C)cc1	.	.	-	-	-	.
CCOc1cccc(/C=N/NC(=O)c2ccc3c(c2)OCCO3)c1O	-	-	.	-	-	.
C/C=C/c1ccc2c(c1)O[C@H](CN(C)Cc1ccc(C(=O)O)cc1)[C@@H](C)CN([C@@H](C)CO)S2(=O)=O	.	.	-	-	-	.
C[C@@H]1CCCCO[C@H](CN(C)C(=O)c2ccccc2)[C@H](C)CN([C@@H](C)CO)C(=O)c2cc(NS(=O)(=O)c3cn(C)cn3)ccc2O1	.	.	-	-	-	.
CC(=NNc1ccc2ccccc2n1)c1ccccn1	.	.	85	104	114	-
CS(=O)(=O)Nc1cccc(NC(=O)c2cccc3c(-c4cccc(C(N)=O)c4)coc23)c1	-	-	-	-	-	.
COC(=O)c1c(-c2ccc(Br)cc2)csc1NC(=O)Cc1ccc(OC)c(OC)c1	-	-	.	-	.	.
CN(C)CCCNC(=O)C[C@H]1C=C[C@@H](NC(=O)c2ccccc2F)[C@@H](CO)O1	.	.	-	-	-	.

Bioassay records deposited in PubChem BioAssay by several laboratories.
